A short description of assay [1]: A CellTox Green Cytotoxicity Assay to monitor cytotoxicity in HepG2 cells - 0 hour (AID 1224882). Note: nearly all actives have a fitted effect of over 35% in size. A digest of the protocol:
(§1)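 Continuous culture of HepG2 cells with a membrane-impermeant DNA dye; rising fluorescence marks dead cells. Compound exposure lasted up to 40 h at 37 C, with reads every 8 h from 0 h.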

Assay [2] is described as follows: A CellTox Green Cytotoxicity Assay to monitor cytotoxicity in HepG2 cells - 32 hour (AID 1224883). Note: nearly all actives have a fitted effect of over 50% in size. A digest of the protocol: as §1
Assay [3] in a line: A CellTox Green Cytotoxicity Assay to monitor cytotoxicity in HEK293 cells - 8 hour (AID 1224884). Note: nearly all actives have a fitted effect of over 35% in size. The method in brief: (§2)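 Each value comes from one timepoint of a single continuous run in which HEK293 cells with CellTox Green were exposed to compound for up to 40 h at 37 C, dye fluorescence rising with cell death.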
Assay [4] in a line: qHTS RealTime-Glo MT Cell Viability Assay in HepG2 cells - 16 hour (AID 1224885). Note: nearly all actives have a fitted effect of over 50% in size. A digest of the protocol:
(§3)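 Real-time, nonlytic viability: 600 HepG2 cells/well mixed with NanoLuc enzyme plus prosubstrate; 5 h settle, compound (DMSO) added by pintool; luminescence monitored over 40 h at 37 C.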

A short description of assay [5]: qHTS RealTime-Glo MT Cell Viability Assay in HEK293 cells - 24 hour (AID 1224886). Note: nearly all actives have a fitted effect of over 50% in size. Note: potency is the fitted concentration of half-maximal effect. The method in brief: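 Cells + reagent dispensed (600 cells/well, HEK293) → 5 h at 37 C/5% CO2 → 23 nL compound in DMSO pinned → 40 h at 37 C → luminescence read at 0, 8, 16, 24, 32, 40 h.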
Background: Quantitative high-throughput screening tests each substance at several concentrations.

Assay [6] is described as follows: qHTS RealTime-Glo MT Cell Viability Assay in HEK293 cells - 8 hour (AID 1224887). Note: nearly all actives have a fitted effect of over 50% in size. Note: potency is the fitted concentration of half-maximal effect. A digest of the protocol:
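qHTS format; HEK293 cells with NanoLuc/prosubstrate reagent, 37 C/5% CO2 for 5 h pre-dosing; compounds 23 nL in DMSO; luminescence at each time point reflects viable cells.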

Assay [7] is described as follows: A CellTox Green Cytotoxicity Assay to monitor cytotoxicity in HEK293 cells - 16 hour (AID 1224888). Note: nearly all actives have a fitted effect of over 35% in size. A digest of the protocol: as §2
The nature of assay [8]: qHTS RealTime-Glo MT Cell Viability Assay in HepG2 cells - 0 hour (AID 1224889). Note: nearly all actives have a fitted effect of over 50% in size. A digest of the protocol:
as §3

Assay [9] can be described thus: A CellTox Green Cytotoxicity Assay to monitor cytotoxicity in HepG2 cells - 8 hour (AID 1224890). Note: nearly all actives have a fitted effect of over 45% in size. A digest of the protocol:
as §1

Assay [10] is described as follows: qHTS assay to identify small molecule antagonists of the estrogen receptor alpha (ER-alpha) signaling pathway using the BG1 cell line in the presence of 0.1 nM 17-beta-estradiol - cell viability counter screen (AID 1259241). Note: nearly all actives have a fitted effect of over 40% in size. A digest of the protocol: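 CellTiter-Fluor read (30 min, 37C) on ER-alpha/ERE-luc VM7Luc4E2 cells; 22 hr compound treatment; agonist 0.1 nM E2 final; same-well multiplex.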

Experimental findings from PubChem BioAssay (Tox21) are described below.

The structures appear in SMILES notation. Values without a mark were called inactive. Results filed as inconclusive are left out. Active and inactive are the calls of the source. Calls come from the whole dose curve; as a rule, active = well fitted curve in the direction sought with a large enough effect in the repeat runs; inconclusive = weak or mixed curves; inactive = no such curve, though single readings can be large; an effect the other way counts as inactive or inconclusive.

For `CC(=O)CCc1ccc2c(c1)OCO2`, the compound was classed as inactive in [1] and in assay [10]. For the same compound, the Potency entry in assay [2], in assay [3], in assay [4], in assay [5], in assay [6] and in assay [7] was “inactive” throughout. Moreover, the Potency result in [8] and in assay [9] was “inactive” throughout.
On to `CCCCCCI`, for which the compound was classed as inactive in [1] and in [10]. Also, the Potency entry in assay [2], in assay [3], in assay [4], in assay [5], in [6] and in assay [7] was “inactive” each time. Moreover, the Potency result in [8] and in assay [9] was “inactive” in each case.
Turning to `CS(=O)(=O)c1cc(C(F)(F)F)ccc1C(=O)c1cnoc1C1CC1`, the result in [1] was inactive. Also, the Potency result in assay [2], in assay [3], in assay [4], in assay [5], in assay [6] and in assay [7] was “inactive” each time. Besides, in [9], the Potency result was “inactive”.
On to `CC(C)[N+](=O)[O-]`, for which the outcome in assay [1] and in assay [10] was inactive. The Potency entry in assay [2], in assay [3], in assay [4], in assay [5], in assay [6] and in assay [7] was “inactive” in each case. The Potency entry in [8] and in [9] was “inactive” each time.
For `CC(Cl)(Cl)[N+](=O)[O-]`, the outcome in [1] and in assay [10] was inactive. The Potency result in assay [2], in [3], in assay [4], in [5], in assay [6] and in [7] was “inactive” throughout. Besides, the Potency entry in assay [8] and in assay [9] was “inactive” in each case.
As to `CCCCC(=O)Cl`, the compound was classed as inactive in [1] and in [10]. Also, the Potency result in assay [2], in assay [3], in [4], in assay [5], in assay [6] and in [7] was “inactive” throughout. Further, the Potency entry in assay [8] and in assay [9] was “inactive” in each case.
As to `CCC(=O)c1ccccc1`, the compound was classed as inactive in [1] and in assay [10]. Also, the Potency result in [2], in assay [3], in assay [4], in [5], in assay [6] and in assay [7] was “inactive” each time. Besides, the Potency entry in assay [8] and in assay [9] was “inactive” each time.
Regarding `CCOC(=O)CP(=O)(OCC)OCC`, the compound was classed as inactive in assay [1] and in assay [10]. Besides, the Potency result in assay [2], in assay [3], in [4], in assay [5], in assay [6] and in assay [7] was “inactive” in each case. Besides, the Potency result in [8] and in [9] was “inactive” in each case.
With `C#CCN1C(=O)COc2cc(F)c(N3C(=O)C4=C(CCCC4)C3=O)cc21`, the result in assay [1] and in [10] was inactive. For the same compound, the Potency entry in [2], in assay [3], in assay [4], in [5], in assay [6] and in [7] was “inactive” throughout. Moreover, the Potency entry in [8] and in assay [9] was “inactive” in each case.
Consider `ClC(Cl)Br`, for which the outcome in assay [1] and in [10] was inactive. Also, the Potency entry in [2], in assay [3], in assay [4], in assay [5], in assay [6] and in [7] was “inactive” each time. For the same compound, the Potency entry in assay [8] and in assay [9] was “inactive” throughout.
Regarding `O=[N+]([O-])c1ccc2c3c(cccc13)CC2`, the compound was classed as inactive in [1] and in assay [10]. For the same compound, the Potency entry in assay [2], in [3], in [4], in assay [5], in [6] and in assay [7] was “inactive” in each case. Moreover, the Potency result in [8] and in [9] was “inactive” throughout.
Consider `Cc1nnc2n1-c1sc(CCC(=O)N3CCOCC3)cc1C(c1ccccc1Cl)=NC2`, for which the compound was classed as inactive in assay [1] and in assay [10]. Besides, the Potency result in assay [2], in assay [3], in assay [4], in assay [5], in [6] and in assay [7] was “inactive” throughout. Besides, the Potency entry in assay [8] and in [9] was “inactive” each time.
For `O=C(Cc1ccccc1)OCc1ccccc1`, the result in assay [1] and in [10] was inactive. The Potency result in [2], in assay [3], in [4], in [5], in [6] and in assay [7] was “inactive” in each case. Moreover, the Potency result in assay [8] and in assay [9] was “inactive” in each case.
For `CCOP(=S)(OCC)Oc1ncn(-c2ccccc2)n1`, the compound was called inactive in assay [1] and in [10]. Moreover, the Potency entry in [2], in assay [3], in assay [4], in assay [5], in assay [6] and in [7] was “inactive” each time. Besides, the Potency result in assay [8] and in [9] was “inactive” throughout.
For the compound `CCCCOC(=O)[C@@H](C)Oc1ccc(Oc2ccc(C#N)cc2F)cc1`, the compound was called inactive in assay [1] and in assay [10]. Moreover, the Potency result in assay [2], in [3], in [4], in assay [7], in assay [8] and in [9] was “inactive” in each case. For the same compound, the Potency is 19.4 µM (active) in assay [5] and 12.2 µM (active) in [6].
For the compound `CC1=NNC(=O)N(/N=C/c2cccnc2)C1`, the call in assay [1] and in assay [10] was inactive. Further, the Potency entry in assay [2], in assay [3], in assay [4], in assay [5], in assay [6] and in assay [7] was “inactive” each time. The Potency result in [8] and in assay [9] was “inactive” each time.
Regarding `O=[N+]([O-])c1cccc2c([N+](=O)[O-])cccc12`, the outcome in assay [1] was inactive. In addition, the Potency result in assay [2], in [3], in assay [4], in assay [6], in assay [7] and in assay [9] was “inactive” in each case. Moreover, the Potency in assay [5] is 49.2 µM (active).
Regarding `CCCSC(=O)Cl`, the compound was called inactive in assay [1] and in assay [10]. For the same compound, the Potency result in [2], in [3], in [4], in assay [5], in assay [6] and in assay [7] was “inactive” throughout. For the same compound, the Potency entry in assay [8] and in assay [9] was “inactive” each time.
Consider `CC(CCc1ccccc1)NC(C)C(O)c1ccc(O)cc1` (stereo unspecified), for which the compound was called inactive in assay [1] and in [10]. In addition, the Potency entry in assay [2], in assay [3], in assay [4], in [5], in assay [6] and in [7] was “inactive” each time. Further, the Potency entry in assay [8] and in assay [9] was “inactive” throughout.
Consider `OCCBr`, for which the outcome in assay [1] and in assay [10] was inactive. The Potency result in assay [2], in assay [3], in assay [4], in [5], in [6] and in assay [7] was “inactive” each time. Moreover, the Potency result in [8] and in assay [9] was “inactive” in each case.
In the case of `CC(C)COP(=O)(OCC(C)C)OCC(C)C`, the result in assay [1] and in assay [10] was inactive. For the same compound, the Potency result in [2], in assay [3], in assay [4], in assay [5], in assay [6] and in [7] was “inactive” in each case. For the same compound, the Potency entry in assay [8] and in assay [9] was “inactive” each time.
As for `NC1=NC(=O)C(c2ccccc2)O1` (stereo unspecified), the outcome in assay [1] and in [10] was inactive. The Potency entry in assay [2], in assay [3], in [4], in [5], in assay [6] and in [7] was “inactive” throughout. The Potency result in assay [8] and in assay [9] was “inactive” each time.
Turning to `CCC(=O)C(CCN(C)C)(c1ccccc1)c1ccccc1`, the compound was called inactive in [1] and in [10]. The Potency entry in assay [2], in assay [3], in assay [4], in assay [5], in assay [6] and in assay [7] was “inactive” in each case. Also, the Potency entry in assay [8] and in assay [9] was “inactive” each time.
Take `O=C(O)c1ccc2[nH]cc(CCCCN3CC=C(c4ccccc4)CC3)c2c1`: the compound was classed as inactive in assay [1] and in [10]. Further, the Potency result in [2], in [3], in [4], in [5], in assay [6] and in [7] was “inactive” throughout. Moreover, the Potency result in assay [8] and in [9] was “inactive” in each case.
In the case of `CCOP(=O)(OCC)OP(=O)(OCC)OCC`, the call in [1] and in assay [10] was inactive. Besides, the Potency result in assay [2], in assay [3], in assay [4], in assay [5], in [6] and in assay [7] was “inactive” in each case. Also, the Potency entry in assay [8] and in assay [9] was “inactive” each time.
